Bioassay records (PubChem BioAssay)
Mito fusion yeast: blocks mitochondrial division or promotes mitochondrial fusion. AID 485298. 0.23% of 320,000 active. S. cerevisiae fusion-defective mutant growth rescue, CellTiterGlo 48 h. Potency, µM (top dose mostly 46.1 µM), actives largely listed as activators; also: nearly all actives have a fitted effect of over 45% in size
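Luminescent cell viability in 1536-well qHTS format served as the measure of rescued growth in ts fusion-mutant S. cerevisiae cultured on non-fermentable YPEG for 48 hours at 37C.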
ERG-DNA inh: blocks human ERG Ets domain binding to DNA; fluorescence polarization, His-ERG Ets domain / labelled DNA; Potency, µM (highest dose often 76.9 µM), usual class: inhibitors; 0.028% of 370,000 active; AID 624246; active = well fitted inhibition curve with a large enough effect in the polarisation, with a control signal flat; inconclusive = small, poorly fitted or top-dose-only effect, or effect the other way, or a change in a side signal; inactive = no such curve, though single readings can be large or run the other way; the % refers to the polarisation;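 also: polarization taken with two DNA probes labelled with fluorescein and Texas red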
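His-tagged ERG Ets domain (1 uM in the protein solution; 300mM KCl, 50mM Tris-HCl, 1mM EDTA, 1mM DTT, pH 7.5) received compound, then a probe mix of 5 nM fluorescein-DNA and 100nM Texas-615-DNA. Fluorescence polarization was read for both dyes.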
B2AR arrestin: recruits beta-arrestin to the human beta2-adrenergic receptor; P07550; beta-arrestin recruitment to beta2AR, cell-based reporter; 0.02% of 330,000 active; Potency, µM (titrated, usually from 46.1 µM), most hits filed as activators; also: nearly all actives have a fitted effect of over 65% in size
Target sequence (P07550 whole entry, looked up): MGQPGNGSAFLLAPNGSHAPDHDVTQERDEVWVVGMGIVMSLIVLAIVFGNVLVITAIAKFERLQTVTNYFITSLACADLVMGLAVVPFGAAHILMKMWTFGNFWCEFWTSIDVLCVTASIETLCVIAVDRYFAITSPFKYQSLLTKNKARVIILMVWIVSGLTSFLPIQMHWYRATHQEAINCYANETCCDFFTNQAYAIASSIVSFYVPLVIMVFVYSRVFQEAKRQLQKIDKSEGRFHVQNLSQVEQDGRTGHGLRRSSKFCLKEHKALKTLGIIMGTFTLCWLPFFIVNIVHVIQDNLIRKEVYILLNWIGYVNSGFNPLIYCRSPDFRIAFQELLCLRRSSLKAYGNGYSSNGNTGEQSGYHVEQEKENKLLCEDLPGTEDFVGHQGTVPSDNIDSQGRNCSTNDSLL
BRCA1 expr up: BRCA1 expression activation; MCF7-BRCA1-FFLuc reporter, luminescence, 48 h; response scale: scaled: vehicle 0%, 10 µM genistein 100%; Potency, µM (series often up to 46.1 µM), most hits filed as activators; 1.1% of 380,000 active; also: nearly all actives have a fitted effect of over 80% in size
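MCF7-BRCA1-FFLuc cells, 2000/well in phenol-red-free MEM, attached 2 h then treated 48 h at 37 C. Luciferase luminescence read 15 min after reagent; normalized to genistein maximum activation (10microM) and DMSO, concentration-response fitted.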
Numbers stand for hits; 0 = inactive; ? = inconclusive; - = not tested or not shown; ! = not confirmed by another sample. Compounds with a hit are over-represented: about 1.2% of the library has one in this group of screens. Unless noted, calls follow the shape of the dose curve; as a rule, active = well fitted curve in the direction sought with a large enough effect; inconclusive = small, poorly fitted or top-dose-only effect, or another doubt; inactive = no such curve, though single readings can be large; an effect the other way counts as inactive or inconclusive.

SMILES | Mito fusion yeast | ERG-DNA inh | B2AR arrestin | BRCA1 expr up
COc1ccc(NC(=O)CN(C)S(=O)(=O)c2ccc3[nH]c4c(c3c2)CCCC4)cc1Cl | - | 0 | - | -
COc1cc(NS(=O)(=O)c2cc3c(cc2C)N(C)CCO3)cc(OC)c1OC | - | 0 | - | -
COc1ccc(Cc2nnc(-c3ccccc3)o2)cc1 | 0 | 0 | 0 | 12.6µM
COc1cc(C)ccc1OCc1cc(C(=O)N2C[C@H]3CC[C@H]2C3)no1 | 0 | 0 | 0 | 0
Cc1sc2nc(C3CC3)nc(SCC(=O)N3CCc4ccccc4C3)c2c1C | 13µM | 0 | 0 | 0
Cc1c(NS(=O)(=O)c2ccccc2)cc(C(C)C)c(O)c1S(=O)(=O)c1ccc(Cl)cc1 | - | 0 | - | 0
CCCn1c(/C=C/c2ccccc2)nc2ccccc21 | 0 | 0 | 0 | 0
CC(=O)c1ccc(OCc2cc(C(=O)N(C)Cc3nc4c(C)cccc4[nH]3)no2)cc1 | 0 | 0 | 0 | 0
COc1cccc2c1OCC(C(=O)Nc1nccs1)=C2 | 0 | 0 | 0 | 4.5µM
C/C(=N\O)c1sc(-c2ccccc2)nc1C | 0 | 0 | 0 | 2.51µM
CCn1cnc2cc(NC(=O)c3cccs3)ccc21 | 0 | 0 | 0 | 13µM
Brc1ccccc1OCCCOc1cccc2cccnc12 | 0 | 0 | 0 | 8.91µM
CCc1ccccc1NC(=O)NC1CCCCC1 | 0 | 0 | 0 | 0
CC(C)OC(=O)c1cccc(NC(=O)c2ccccc2)c1 | 0 | 0 | 0 | 11µM
O=C(CSc1nc2ccccc2o1)Nc1ccc(N2CCOCC2)c(Cl)c1 | 0 | 0 | 0 | 6.31µM
O=C(CCNC(=O)c1ccccc1Cl)Nc1nc2ccccc2s1 | 0 | 0 | 0 | 11µM
COc1ccc(-n2ncc3c(Nc4cccc(C)c4)ncnc32)cc1 | 0 | - | 0 | ?
CCOC(=O)C1CCN(C(=O)Nc2ccc(OC(F)(F)F)cc2)CC1 | 0 | 0 | 0 | 13µM
COc1cccc(C2CC(=O)Nc3c2c(=O)n(C)c2nc4ccccc4n32)c1OC (stereo not drawn) | - | 0 | - | 0
CCn1c2ccccc2c2cc(/C=C3/C=Cc4ccccc43)ccc21 | - | - | - | 0
O=C(CCc1ccccc1)OCC(=O)c1cccc([N+](=O)[O-])c1 | 0 | 0 | 0 | 0
Cc1ccc(-n2nc(C)c3c(C(F)(F)F)cc(-c4cccnc4)nc32)cc1C | - | 0 | - | -
N#C/C(=C(/O)CN1CCCCC1)c1nc(-c2ccc(Cl)cc2)cs1 | 0 | - | 0 | 7.1µM
COc1ccc(OC)c(NC(=O)CSc2nc3n[nH]c(C)c3c(=N)n2-c2cccc(Cl)c2C)c1 | 6.31µM | 0 | 0 | 0
CCCCNC(=O)CCCn1c(=O)c2ccccc2n(Cc2ccc(Cl)cc2)c1=O | - | 0 | - | 0
SMILES | Mito fusion yeast | ERG-DNA inh | B2AR arrestin | BRCA1 expr up
CCCOc1ccc(C(=O)NCC2OCCc3ccccc32)cc1 (stereo not drawn) | - | 0 | - | 0
CCN(CC)c1ccc(CNc2ccc3c(c2)ncn3CC)cc1 | 0 | 0 | 0 | 0
COc1ccc(NC(=O)CN2CCCCC2)c([N+](=O)[O-])c1 | 0 | - | 0 | 10µM
CC(OC(=O)c1ccc([N+](=O)[O-])o1)C(=O)Nc1nc(-c2ccc(F)c(F)c2)cs1 (stereo not drawn) | 0 | 0 | 0 | 13µM
C/C(=N\NC(=O)c1sccc1C)c1cccnc1 | 0 | 0 | 0 | 2.8µM
COc1ccccc1Nc1ccc(Nc2ccccc2OC)nn1 | 0 | 0 | 0 | 5.01µM
CC1CCN(C(=O)c2ccc3ccccc3c2)CC1 | 0 | 0 | 0 | 2.51µM
CCOC(=O)c1oc2ccc(/C=N/O)c(Cl)c2c1C | 0 | 0 | 0 | 7.08µM
COCCn1c(C)c(C)c(S(=O)(=O)c2ccccc2)c1N | 0 | 35µM | 0 | 0
CC(C)n1c(/C=C/c2ccccc2)nc2ccccc21 | 0 | 0 | 0 | 2.2µM
COc1ccc(CC(=O)N/N=C/C=C/c2ccc3c(c2)OCO3)cc1OC | 0 | 0 | 0 | 0
CCCCCCCCCCCCCCCC(=O)NCCO | 4.1µM! | 0 | 0 | 0
c1ccc(-c2cn(CC3CCCCC3)nn2)cc1 | 0 | 0 | 0 | 5.6µM
CCOc1ccc(-c2cc(NC(=O)c3ccccc3)c(C(=O)OC)s2)cc1 | - | 0 | - | -
Cc1ccc(CNC(=O)c2cccc(NC(=O)N3CCSc4ncccc43)c2)cc1 | - | 0 | - | -
Cc1cccc(NC(=O)c2ccc3c(c2)CCN3S(C)(=O)=O)c1 | 0 | 0 | 0 | ?
Cc1cccc(-c2[nH]c(C(C)(C)C)nc2-c2ccc3nccnc3c2)n1 | 0 | - | - | -
COc1ccc(C2Nc3ccccc3C(=O)N2Cc2ccccc2)cc1COc1ccc(Cl)cc1Cl (stereo not drawn) | 0 | - | 0 | -
CCCCNc1c(-c2ccc(-c3cccc(Cl)c3)cc2)nc2ccccn12 | 0 | 0 | 0 | 8.91µM
CCOC(=O)c1cnn2c(C)cc(-c3ccc(F)cc3)nc12 | 0 | 0 | 0 | 2.82µM
COc1ccc(NC(=O)Nc2ccc(Br)cn2)cc1OC | 0 | 0 | 0 | ?
N#Cc1ccc(N2Cc3ccccc3C2=NC(=O)c2cccnc2Cl)cc1 | 0 | 0 | ? | 13µM
Cc1ccc(-n2ncc3c(Nc4cccc(C)c4)ncnc32)cc1 | - | 0 | - | 2.8µM
O=C(NCc1ccc(F)cc1)Nc1ccccc1 | 0 | 0 | 0 | 10µM
Cc1ccc(-c2nnc(Cc3ccc(Cl)cc3)o2)cc1 | 0 | 0 | 0 | 12.6µM
SMILES | Mito fusion yeast | ERG-DNA inh | B2AR arrestin | BRCA1 expr up
COc1cc(CNc2ccc3c(c2)ncn3C(C)C)cc(OC)c1OC | - | 0 | - | -
Cn1nnc(-c2ccc(OCc3ccccc3F)cc2)n1 | 0 | 0 | 0 | ?
O=C(OCC(=O)N1CCOCC1)c1ccc2ccccc2c1O | 0 | 0 | 0 | 3.2µM
CCOC(=O)c1ccc2[nH]c(C)c(C)c2c1 | - | 0 | - | 12.6µM
Cn1nnc2cc(C(=O)Nc3ccccc3)ccc21 | 0 | 0 | 0 | 7.08µM
Cc1cc(C)n(CC(O)COc2ccc(Cl)cc2Cl)n1 (stereo not drawn) | 0 | 0 | 0 | 11µM
CCOC(=O)c1cc2cc(OC)ccc2[nH]1 | 0 | 0 | 0 | 5.6µM
Cc1cc(C(=O)OC(C)C(=O)Nc2nc(-c3ccccc3)cs2)c(C)o1 (stereo not drawn) | ? | - | 0 | 0
CCOC(=O)c1ccc(NC(=O)Cn2nnc3ccccc32)cc1 | 0 | 0 | 0 | 4µM
O=C(O)Cn1cnc2c(oc3ccccc32)c1=O | 0 | 0 | 0 | 0
CCCn1cnc2cc(NCc3ccc(Br)cc3)ccc21 | 0 | 0 | 0 | 0
COc1ccc2nc(NC(=O)CCNC(=O)c3ccccc3Cl)sc2c1 | 0 | 0 | 0 | 0
O=C(NCCc1ccccc1)c1n[nH]c2ccccc12 | 0 | 0 | 0 | 3.16µM
CCN(CC)c1ccc(/C=N/N2CCN(Cc3ccccc3)CC2)c(O)c1 | 0 | 0 | 0 | 0
O=C(c1ccc2ccccc2c1)C1CCCN(C(=O)c2noc3c2CCCC3)C1 (stereo not drawn) | 10µM | 0 | 0 | 0
Cc1cc(C)c(NC(=O)C(=O)NCCc2csc(-c3ccc(F)cc3)n2)c(C)c1 | - | 0 | - | -
O=C(N/N=C/c1cccc2ccccc12)c1cccs1 | 0 | 0 | 0 | 4µM
S=C(NCCCc1cnc[nH]1)NCCCN(Cc1ccc(Cl)cc1)c1ccc(Br)cc1 | - | - | - | 0
CCN(CCCNC(=O)c1ccc(Sc2ccc(F)cc2)c(NC(C)=O)c1)c1ccccc1 | - | 0 | - | -
